# Compound activity as filed in PubChem.
# FMDV antiviral – High Throughput Screening for Foot and Mouth Disease Virus Antivirals; AID 1159524, 2015; Potency, µM (top dose mostly 57.9 µM), usual class: inhibitors; FMDV antiviral cell-based qHTS; 1.2% of 410,000 active; calls by dose curve; tested in HEK293T cells; note: read-out not given here; nearly all actives have a fitted effect of over 45% in size
# VACV mCherry inh – qHTS for Stage-Specific Inhibitors of Vaccinia Orthopoxvirus: mCherry Reporter Primary qHTS | 0.63% of 310,000 active | AID 720579, 2013 | Potency, µM (series often up to 36.5 µM), most hits filed as inhibitors | Vaccinia virus mCherry reporter infection, fluorescence; calls by dose curve; tested in A549 cells; note: nearly all actives have a fitted effect of over 35% in size
# VACV Venus inh – qHTS for Stage-Specific Inhibitors of Vaccinia Orthopoxvirus: Venus Reporter Primary qHTS; Vaccinia virus Venus reporter expression, fluorescence; Potency, µM (titrated, usually from 36.5 µM), actives largely listed as inhibitors; 0.46% of 330,000 active; AID 720580, 2013; calls by dose curve; tested in A549 cells; note: nearly all actives have a fitted effect of over 30% in size
# HCV inh – qHTS Assay for Inhibitors of Hepatitis C Virus (HCV) | Huh7.5.1 HCVcc-Cre infection, luciferase reporter, 44 h | Potency, µM (highest dose often 41.8 µM), usual class: inhibitors | 3.4% of 340,000 active | AID 651820, 2012; active = well fitted inhibition curve with a large enough effect; inconclusive = small, poorly fitted or top-dose-only effect, or another doubt; inactive = no such curve, though single readings can be large or run the other way
#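 Infectious HCV cell culture screen: compound-treated cells (1,000/well, pre-plated 4 h) are infected with HCVcc-Cre at roughly 0.5 moi and grown 44 h. Infection is quantified by luciferase signal after 15 min substrate incubation at room temperature.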
# HCMV antiviral – qHTS Assay for inhibitors of the human cytomegalovirus (HCMV); HFF cells, HCMV-luciferase reporter, 72 h; active compounds read low; activity change, negative = inhibition, % at 57.5 µM; 4.5% of 410,000 active; in the data active = activity change below about -60%; inconclusive = no clear call, values can overlap the other calls; inactive = above about -39%
#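 HFF cells seeded 16 h at 37C, treated with compounds, infected with luciferase-reporter HCMV at MOI 1 PFU/cell; luciferase read at 72 h post infection, normalized to buffer-only and Salinomycin controls.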
# A number is an active result; n = inactive; u = inconclusive; x = not tested or not shown; [ ] = another dose, or the depositor's remark. This is a sample that favours compounds with a hit; in the whole collection about 7.3% have one here.
SMILES,FMDV antiviral,VACV mCherry inh,VACV Venus inh,HCV inh,HCMV antiviral
Cc1nc2c(o1)C(=O)c1ccccc1C2=Nc1ccccc1,18µM,2.5µM,2.8µM,2.8µM,-100
CCc1ccccc1NC(=S)N(CCCN(C)C)Cc1cc2cc3c(cc2[nH]c1=O)OCO3,n,n,n,n,-75
CCCN1CCN(CCCNC(=O)CN2C(=O)COc3ccc(C(C)(C)C)cc32)CC1,n,n,n,x,u
O=C(COc1ccc(S(=O)(=O)N2CCOCC2)cc1)N1CCN(Cc2ccc3c(c2)OCO3)CC1,u,x,x,u,-61.3
CCN(CC)c1cc(C)c2cc(NC(=O)c3ccc(F)cc3Cl)ccc2n1,n,n,n,x,u
O=C(NC1CCCCC1)C1c2ccccc2OCC(=O)N1Cc1cccnc1 (configuration not stated),n,n,n,x,n
O=C(COc1ccc(S(=O)(=O)N2CCOCC2)cc1)N1CCCCCC1,n,n,n,n,-84.8
CC(C)CC#Cc1ccc2c(c1)O[C@H](CN(C)C(=O)Nc1ccccc1)[C@@H](C)CN([C@H](C)CO)S2(=O)=O,n,n,n,x,n
CCCCC1CCC(C(=O)N(C)CC(=O)Nc2cccc(F)c2)CC1 (configuration not stated),n,u,u,n,n
c1cc(OCCN2CC2)ccn1,n,n,n,u,-100
CC1(C(=O)NS(=O)(=O)C2CC2)CCCN(C(=O)Cc2ccc3ccccc3c2)C1 (configuration not stated),n,n,n,x,n
Cc1cc(O)c(C(c2ccc(Cl)cc2)N2CCN(c3ccccc3)CC2)c(=O)n1Cc1ccco1 (configuration not stated),n,n,n,x,n
Cc1ccc(-c2csc(N3CCN(CCCn4c(C(F)(F)F)nc5ccccc54)CC3)n2)cc1,u,n,n,n,u
Cc1ccccc1-c1ncnn1-c1sc2c(c1C#N)CCCCC2,n,n,n,x,n
CCOc1ccc(CN(C)C(=O)CCl)cc1,25µM,u,n,u,n
CCSc1nnc(-c2ccc(Cl)cc2)c2ccccc12,n,x,x,n,u
COc1ccc(N2CCN(C(=O)C3CCCN(S(=O)(=O)c4ccc(C)cc4)C3)CC2)cc1 (configuration not stated),u,n,n,2.5µM,u
CS(=O)(=O)N(CC(=O)N1CCN(Cc2ccc3c(c2)OCO3)CC1)Cc1ccc(Cl)cc1,u,x,x,12.6µM,-83.7
CCc1nn2c(=O)cc(COC(=O)c3cccc(NC(=O)COc4ccccc4)c3)nc2s1,n,n,n,x,n
CS(=O)(=O)N(CCc1ccccc1)CC(=O)N1CCN(Cc2ccc3c(c2)OCO3)CC1,n,x,x,n,u
CCCCCn1c(=O)c(C(=O)NCc2ccncc2)c(O)c2ccccc21,n,u,u,u,-87.6
CCCCNS(=O)(=O)c1ccc(OCC(=O)N2CCN(Cc3ccc4c(c3)OCO4)CC2)cc1,n,x,x,3.16µM,-83.3
FC(F)(F)c1nc2ccccc2n2c(-c3ccc(Cl)cc3Cl)nnc12,n,x,n,n,n
Cc1cc(NC(=S)N(Cc2ccc(Cl)cc2)Cc2ccc(C(=O)O)cc2)ccc1Cl,n,x,x,n,-62
CCN(CC)c1cc(C)c2cc(NC(=O)/C=C/c3ccccc3Cl)ccc2n1,n,n,n,x,-107
SMILES,FMDV antiviral,VACV mCherry inh,VACV Venus inh,HCV inh,HCMV antiviral
CCOC(=O)C1(Cc2cccc(OC)c2)CCN(Cc2ccc(C)s2)CC1,u,n,n,u,n
Cc1cc(N2CCCC2)ccc1NC(=O)COc1cccc(C(F)(F)F)c1,n,x,x,12.6µM,-69.8
CCn1c2ccccc2c2cc(NC(=O)c3cccc([N+](=O)[O-])c3C)ccc21,n,u,u,3.98µM,u
COc1ccc(-c2c(C)nn3c(N)c(-c4ccccc4)cnc23)cc1OC,n,x,x,12.6µM,n
CCOC(=O)[C@]12Cc3cc(OC)c(OC)cc3[C@H]1N(Cc1ccccc1)C(=O)c1ccccc12,n,n,n,u,n
Cc1ccccc1Nc1cc(C)c2c(O)cccc2n1,n,u,n,n[8.37 µM],-89
CCN(Cc1ccc(OC)cc1)c1ccc(-c2nc(-c3ccncc3)no2)cc1[N+](=O)[O-],n,n,n,x,n
Cc1ccc(OCc2ccc(Br)cc2)c([N+](=O)[O-])n1,x,x,x,x,n
COc1ccc(CCNC(=O)CCCCn2c(=O)c3ccccc3n(CC(=O)Nc3c(C)cccc3C)c2=O)cc1OC,n,n,n,x,-109
COc1cc(CCC(=O)Nc2ccc(C)c(S(=O)(=O)N3CCCCCC3)c2)cc(OC)c1OC,18µM,u,n,7.9µM,-70
CCCCc1ccc(C(=O)Nc2ccc3nc(N(CC)CC)cc(C)c3c2)cc1,u,n,n,x,-61
C[C@H]1OC(=O)CC[C@@H]2[C@]1(C)CCC1[C@@]2(C)CC[C@@]2(C)C3CC(C)(C)CC[C@]3(CO)CC[C@]12C (some centres not stated),n,x,x,x,x
COc1ccccc1CCC(=O)Nc1ccc2c(c1)c(=O)n(C)n2-c1cccs1,n,u,u,x,-84
